The whole screen tested about 2,300 compounds, of which about 1,000 (43%) were called active. The set was probably picked from earlier hits. This is one part of the list. Measured potencies and affinities stand elsewhere. Values without a mark were called inactive. The rule behind the calls is not given here.

A short description of the assay: modified counter assay using GFP fluorescence, PhoP regulon inhibitor project, dose response (AID 1985). The settings on record: S. Typhi, 4 h; series mostly up to 150 µM; inhibition: at the top concentration.
One may read the inhibition as the relative decrease from the control value, in per cent. On to `CCC(=O)N(Cc1cc2cc(OC)ccc2[nH]c1=O)c1ccc(C)cc1C`, for which the “inhibition” value is -1.85%. With `O=C(CCS(=O)(=O)c1ccccc1)Nc1ccc2c(c1)C(=O)NC2=O` the figure was -8.55%; with `Cc1ccc2nsnc2c1S(=O)(=O)NCc1ccc2c(c1)OCO2`, -19.2%; with `c1cncc(CSc2ccc(-c3cccs3)nn2)c1`, 21.3%. In the case of `c1ccc2c(c1)CCN(c1nc3ccccc3n3cnnc13)C2` it was -0.2%. In the case of `COc1ccc2c(c1OC)C(=O)N(c1ccc(C)cc1)C2=O` it was -3.73%; in that of `Cc1cc(C(F)F)n2nc(C(=O)Nc3cc(C)on3)nc2n1`, -28.2%; in that of `Cc1[nH]nc2c1C(C1CC=CCC1)C(C#N)=C(N)O2` (stereo not given), -24.6%. As to `COc1ccc(-n2c3c(cc(C(=O)Nc4cccc(C)n4)c2=O)C(=O)CC(C)(C)C3)cc1`, the “inhibition” value is 8.22%. With `CC1(C)CC(=O)C2=C(C1)N(c1ccc(F)cc1)C(=O)CC2c1ccsc1` (stereo not given) the figure was -3.27%; with `CCc1ccc(NC2=NCCCS2)cc1`, 33.4%; with `CCCCN(C)C(=O)c1ccc(S(=O)(=O)N2CCOCC2)cc1`, -15%. In the case of `CSc1ccc(NC(=O)C(C)N2CCN(C)CC2)cc1` (stereo not given) it was 20.9%. With `CC(C)c1c(O)nc(SCC(=O)N2CCOCC2)[nH]c1=O` the figure was 15.7%; with `Cc1cc(C)c2c(=O)[nH]c(SCC(=O)N3CCCCC3)nc2n1`, 12.4%; with `Nc1nc(SCC(=O)Nc2ccc3c(c2)CCC3)n[nH]1`, 24.4%. As for `CCCCC(=O)Nc1ccc2c(c1)C(=O)NC2=O`, the “inhibition” value was 3.13%. In the case of `CCCC1(c2ccccc2)NC(=O)N(CC(=O)Nc2cc(S(=O)(=O)N3CCOCC3)ccc2Cl)C1=O` (stereo not given) it was -10.2%.

As to `CN1Cc2ccccc2N(CC(=O)NCc2ccccc2)C1=O`, the “inhibition” value is 17.8%.

For the molecule `O=C(CC1(O)C(=O)Nc2ccc(Br)cc21)c1ccc2c(c1)OCO2` (stereo not given), the “inhibition” value was -18.1%. On to `CCn1c(=N)n(CC(=O)c2ccc(OC)cc2)c2ccccc21`, for which the “inhibition” value was 26%. With `CCOC(=O)CNC(=O)Cn1c(C)cc2ccccc2c1=O` the figure was -9.62%; with `O=C(CN(Cc1ccco1)C(=O)CNS(=O)(=O)c1ccc(Cl)cc1)NCc1ccc(F)cc1`, -0.77%; with `CCN1CCN(CC(=O)Nc2ccc(C)c(Br)c2)CC1`, 10.2%.

Consider `CS(=O)(=O)N(CCc1ccccc1)CC(=O)Nc1ccc2c(c1)OCO2`, for which the “inhibition” value is -15.3%. With `CCN(CC)CCn1nc(C)nc1-c1ccccc1O` the figure was 27.2%. With `Clc1ccc(Nc2nc(C3CC3)cs2)cc1` the figure was 12%. With `C/C(=N\Nc1ccc(C)c(Cl)c1)c1cccnc1` the figure was -11.4%; with `Cc1ccc(NC2=NCCCS2)cc1Cl`, 38%; with `c1ccc2oc(-c3ccc(Nc4nc(N5CCCCC5)nc(N5CCOCC5)n4)cc3)nc2c1`, -13.3%. Take `CCc1nc(SCC(=O)Nc2ccc(N(C)C)cc2)c2ccccc2n1`: the “inhibition” value is -3.05%.

With `Nc1nc(N2CCN(c3ccccn3)CC2)nc2ccccc12`, the “inhibition” value was 1.19%. In the case of `O=C(CN1C2=NCCN2c2ccccc21)c1ccc2c(c1)OCO2` it was 9.44%; in that of `CN(C)C(/C=C/Nc1ccc(F)cc1F)=C(C#N)C#N`, -10.3%. In the case of `CCOc1ccc(NC(=O)CN(C)C(=O)c2ccccc2CCc2ccccc2)cc1OCC` it was -32.9%; in that of `CC(C)CC(=O)Nc1ccc(-c2cn3cccnc3n2)cc1`, 14.1%; in that of `CCOc1ccc(-c2nc(N)ncc2-c2ccccc2)c(O)c1`, 18.8%. As for `CCOc1ccc(NC(N)=O)cc1`, the “inhibition” value was 15.4%.

For the molecule `Cc1ccc(Cn2c(=N)c(C(=O)NCc3ccco3)cc3c(=O)n4ccccc4nc32)cc1`, the “inhibition” value is 16.6%. In the case of `CCn1cnc2cc(NCc3ccc(Br)cc3)ccc21` it was 15.8%. For `NC(=O)CN1N=C(c2cc(Cl)sc2Cl)CSC1=O`, the “inhibition” value is 4.36%. On to `CN1C(=O)c2ccc(NC(=O)C3CCCCC3)cc2C1=O`, for which the “inhibition” value was -8.71%.

`COc1ccc(C(=O)Nc2cc3c(cc2OC)CCCC3)cc1Br`: the “inhibition” value was -5.35%. With `CCCCN(CCCC)CCNC(=O)CSCc1ccc(C)cc1` the figure was -17.4%; with `COCc1[nH]nc2c1C(c1ccc(OC)cc1)C(C#N)=C(N)O2` (stereo not given), -3.75%. With `COc1cccc(/C=N/NC(=O)CNC(=O)CCc2ccccc2)c1O` the figure was 24.4%; with `CCCCn1cnc2cc(NCc3cccc(OC)c3O)ccc21`, 28.6%; with `COc1ccccc1NC(=O)Cn1cnc2c(nnn2-c2ccc(C)cc2)c1=O`, -10.9%. With `COc1cccc(/C=N/NC(=O)CO/N=C(\C)c2cccs2)c1OC` the figure was 34.1%; with `Cc1ccc(C)c2[nH]c(=O)c(CN(Cc3cccnc3)C(=S)NCc3ccco3)cc12`, -16.5%.

As to `C=CCn1c(NC(C)c2cc(Cl)ccc2O)nc2ccccc21` (stereo not given), the “inhibition” value was -14.7%. With `COc1ccc(C2=NN3C(=O)c4c(ccc(OC)c4OC)C3C2)cc1` (stereo not given) the figure was 9.8%; with `O=C(NCc1cccnc1)c1ccc(Cl)cc1[N+](=O)[O-]`, -10.5%. As for `O=C(NCc1cccnc1)C1c2ccccc2C(=O)N1Cc1ccccc1` (stereo not given), the “inhibition” value is -16.2%. With `Clc1ccc(Cn2cc(Br)cn2)cc1Cl` the figure was 3.19%. With `C=C(C)Cn1c(-c2ccc(OC)cc2)nc2ccccc21` the figure was 3.51%; with `COC(=O)Cn1c(=O)c(C)nc2ccccc21`, -9.43%. With `COc1ccc(N2CCN(C(=O)c3cc4c(s3)-c3ccccc3S(=O)(=O)C4)CC2)cc1` the figure was -14.6%. Turning to `CCCC(=O)Nc1c2c(nn1-c1ccc(C)cc1C)CSC2`, the “inhibition” value was 1.8%. With `CN(C)C(=O)COC(=O)/C=C/c1ccccc1[N+](=O)[O-]` the figure was -11.5%.

As for `Oc1ccc(C2NCc3ccccc3-n3cccc32)cc1Cl` (stereo not given), the “inhibition” value is -0.67%. With `COC(=O)C(NC(C)=O)(Nc1nc2c(s1)CCCC2)C(F)(F)F` (stereo not given) the figure was -28.5%; with `CCN1CCN(CCNC(=O)c2ccc(/C=C3/Sc4ccccc4N(Cc4cccc(C)c4)C3=O)cc2)CC1`, 12.9%; with `CCN1CCN(CCCNC(=O)c2ccc(/C=C3/Sc4ccccc4N(Cc4ccccc4F)C3=O)cc2)CC1`, 33.6%. With `S=C1NCN(C2CCCCC2)CN1c1ccccc1` the figure was 36.9%.

Regarding `CC(=O)C1C(c2ccc(OC(F)F)cc2)NC(=O)NC1(O)C(F)(F)F` (stereo not given), the “inhibition” value was 3.26%. In the case of `COc1ccc(C2C3=C(CC(C)(C)CC3=O)Nc3cc4c(cc32)OCO4)cc1` (stereo not given) it was 1.35%; in that of `CCc1nc(C)ccc1OCC(=O)NCCCN(C)C`, 2.34%; in that of `CCc1nc(C)ccc1OCC(=O)N(CC)CC`, 11.3%. In the case of `Cc1cc(C)n(/N=C/c2cc(Cl)cc(Cl)c2O)c(=O)c1` it was 23.2%; in that of `CC1CCN(C(=O)C2CCCN(S(C)(=O)=O)C2)CC1` (stereo not given), -2.3%.

For the molecule `NC(=O)c1ccc[n+](CC(=O)c2cccc([N+](=O)[O-])c2)c1`, the “inhibition” value was -10.5%. With `Cc1ccc(C(=O)Nc2ccc3c(c2)ncn3C)cc1` the figure was 36.9%.

For `COc1cccc(/C=N/NC(=O)CNC(=O)COc2cccc(C)c2)c1O`, the “inhibition” value was 14.2%. With `COc1ccc(/C=N/NC(=O)c2cccnc2)c(C(=O)O)c1OC` the figure was -1.18%.

The record behind these values is PubChem BioAssay AID1985 (Southern Research Specialized Biocontainment Screening …, 2009).
